Source: PubChem BioAssay (National Center for Advancing Translational Sciences (NCATS))
Shown are actives, neighbours in structure and some others; about 21% of the full set was active somewhere.
Pf growth 96h: inhibits malaria parasite growth, 96 h; P. falciparum luciferase reporter growth, 96 h; Potency, µM (doses to about 28.7 µM), for inactives: at the highest dose activity change, negative = inhibition, actives largely listed as inhibitors; actives 6.9% (n = 320,000); note: potency is the fitted concentration of half-maximal effect; % is set by controls: 0 for no effect and ±100 for the full control effect
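Cell-based qHTS: luciferase-tagged P. falciparum in erythrocytes (2% hematocrit, 0.05% parasitemia final) incubated with compounds for 96 hours, 37 C, 5% CO2; luciferase detection reagent then added and luminescence measured.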
Cycloheximide cs: counter-screen for Shiga toxin inhibitors: cycloheximide protein synthesis inhibition; actives 12% (n = 300,000); AID 2314; max response, %; cell reporter, cycloheximide protein synthesis inhibition counterscreen; in the data active = max response mostly above about 13%, no sharp cut-off; inactive = mostly below about 14%; note: read at 38.3 µM for the half of the compounds with a filed dose; 0% is about no effect
Pf growth 48h: inhibits P. falciparum growth in the first generation, 48 h; P. falciparum luciferase growth in erythrocytes, 48 h; AID 504832; actives 5.9% (n = 310,000); Potency, µM (doses to about 28.7 µM), for inactives: at the top dose activity change, negative = inhibition, hits mostly inhibitors; note: potency is the fitted concentration of half-maximal effect; % is set by controls: 0 for no effect and ±100 for the full control effect
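Here the parasites carry a stable luciferase gene and grow inside erythrocytes in Albumax-based RPMI medium with compound for one erythrocytic cycle. Activity is scored as loss of luminescent signal.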
Shiga toxin inh: Shiga toxin inhibition | Vero cells, Shiga toxin protein synthesis inhibition reporter | inhibition, % at 38.7 µM | actives 9.2% (n = 290,000) | AID 2315; in the data active = inhibition mostly above about 28%, no sharp cut-off; inactive = mostly below about 43%; note: 0% is about no effect
HCV inh: HCV inhibition; actives 3.4% (n = 340,000); Potency, µM (top dose mostly 41.8 µM), inactives show top-dose activity change, negative = inhibition, hits mostly inhibitors; AID 651820; Huh7.5.1 HCVcc-Cre infection, luciferase reporter, 44 h; note: potency is the fitted concentration of half-maximal effect; % is set by controls: 0 for no effect and ±100 for the full control effect
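Cells (1,000/well) were plated 4 h before compound, then infected with HCVcc-Cre virus (~0.5 moi). After 44 h further culture, infection was read as luciferase luminescence following a 15 min substrate incubation at room temperature.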
HCMV inh: inhibitors of human cytomegalovirus. HFF cells, HCMV-luciferase reporter, 72 h; active compounds read low. activity change, negative = inhibition, % at 57.5 µM. AID 1259415. actives 4.5% (n = 410,000); in the data active = activity change below about -60%; inconclusive = no clear call, values can overlap the other calls; inactive = above about -39%; note: % is set by controls: 0 for no effect and ±100 for the full control effect
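Cell-based, HFFs, 1000 cells/well, 16 h 37C; cpds in DMSO + HCMV-luc, MOI 1 PFU/cell; 72 h 37C; OneGlo luminescence after 5 min RT; norm. to buffer vs Salinomycin 10uM.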
Starred values were filed as active, the others as inactive; i = inactive; ? = inconclusive; . = not tested or not shown; [ ] = another dose, or the depositor's remark. Unless noted, calls come from the whole dose curve; as a rule, active = well fitted inhibition curve with a large enough effect; inconclusive = small, poorly fitted or top-dose-only effect, or another doubt; inactive = no such curve, though single readings can be large or run the other way.

SMILES | Pf growth 96h | Cycloheximide cs | Pf growth 48h | Shiga toxin inh | HCV inh | HCMV inh
O=C(Nc1cc(S(=O)(=O)N2CCOCC2)ccc1Oc1ccc(F)cc1)C1=COCCO1 | 7.2% | . | -16.7% | . | 17.8% | -6.9
CC1Cc2cc(/C(O)=C3\C(=O)C(=O)N(CCN(C)C)C3c3ccccc3F)ccc2O1 (configuration not stated) | 19.9% | 17.5* | 9.4% | 77.1* | 1.8% | 37.0
COCC(=O)N1CCC2CC1c1cc(Cl)ccc12 (configuration not stated) | . | . | . | . | 2.9% | 32.1
O=C(Nc1cccc([N+](=O)[O-])c1)Nc1cccc([N+](=O)[O-])c1 | ? | 7.1 | ? | -5.3 | ? | ?
O=C(/C=C/c1ccc(S(=O)(=O)N2CCOCC2)cc1)N(CCO)Cc1ccccc1 | -28.2% | -4.8 | -23.7% | -18.4 | -4.8% | -17.3
CCC(Cn1nnc2ccccc2c1=O)NC(=O)Nc1ccc(C)c(C)c1 (configuration not stated) | . | . | . | . | . | 26.9
CCN(CC)CCNC(=O)c1ccc2c(=O)n3nc(Nc4cccc(Cl)c4C)sc3nc2c1 | . | . | . | . | . | -32.3
CC1(C)Cc2c(cnn2-c2cccc(F)c2)C(NC(=O)CCc2cnccn2)C1 (configuration not stated) | 17.1% | 41.0* | 0.0% | 19.2 | -1.7% | ?
CC1=C/C(=C(\c2cc(C)c(O)c(Br)c2)c2ccccc2S(=O)(=O)O)C=C(Br)C1=O | 10.4µM* | -7.5 | ? | -15.4 | 12.3% | 0.4
O=C(NNS(=O)(=O)c1ccccc1)c1csc(-c2cccnc2)n1 | ? | -2.4 | -10.3% | -9.4 | 24.4% | -7.0
COC(=O)[C@]1(C)N[C@H](c2ccc(-c3ccc(Cl)c(Cl)c3)c(OC)c2)[C@@H]2C(=O)N(C)C(=O)[C@@H]21 | 3.29µM* | . | 5.22µM* | . | -22.7% | -4.1
Cc1ccc(NC(=O)Cn2cnc3cc([N+](=O)[O-])ccc3c2=O)c(Cl)c1 | -19.1% | 0.8 | ? | -5.2 | -10.7% | 1.9
Nc1c(C(=O)Nc2ccc(S(=O)(=O)N3CCCC3)cc2)sc2nc3ccc(OC(F)(F)F)cc3cc12 | 200.0% | 6.6 | 10.4µM* | 2.9 | ? | -95.8*
Cc1c(-c2ccc(Cl)cc2)c(=O)oc2c(CN3CCN(C)CC3)c(O)ccc12 | . | . | . | . | . | -28.1
CCC1CSC(Nc2ccc(C(=O)/C=C/c3ccc(OC)c(OC)c3)cc2)=N1 (configuration not stated) | ? | 14.3 | ? | 27.7* | ? | -101.5*
CCCNc1cc(C)c(C#N)c2nc3ccccc3n12 | -23.1% | -3.5 | -0.8% | -8.5 | -19.2% | ?
Cc1nn(C)cc1CN(C)C(=O)c1nn2c(c1Cl)NC(c1cccs1)CC2C(F)(F)F (configuration not stated) | 2.2% | -3.8 | ? | -6.5 | 3.7% | -77.5*
Cc1cccc(N2CCN(C(=O)c3c4c(nc5ccccc35)C(=O)N(C3CCCCC3)C4)CC2)c1C | . | . | . | . | . | 34.0
COc1ccc(C(=O)NCc2ccc3c(c2)CCN3C(=O)c2cccc(C)c2)cc1OC | . | . | . | . | . | 10.9
Cc1ccc(C(=O)Nn2cnnc2)cc1 | 29.3% | -4.6 | 11.2% | -7.8 | 7.8% | -32.7
CC(=O)C1=C(O)C(=O)N(c2ccc(Br)cn2)C1c1ccc(Br)cc1 (configuration not stated) | 5.5% | 20.7* | 13.4% | 92.7* | 2.1% | 19.1
CC1Cc2cc(/C(O)=C3/C(=O)C(=O)N(CCN4CCOCC4)C3c3cccc(O)c3)ccc2O1 (configuration not stated) | ? | 62.3* | 227.7% | 91.3* | 11.4% | -22.6
Cc1ccc2c(c1)C(=O)OC(C(=O)Nc1ncc(Cc3ccccc3Cl)s1)C2 (configuration not stated) | . | . | . | . | . | -23.4
CCOC(=O)c1sc(-c2ccccn2)nc1C | 227.6% | 45.3* | i | 111.9* | 19.4% | -9.0
O=C(CSc1nc2scc(-c3ccccc3)c2c(=O)[nH]1)N1CCOCC1 | ? | -1.3 | -17.1% | -26.2 | . | 1.1
SMILES | Pf growth 96h | Cycloheximide cs | Pf growth 48h | Shiga toxin inh | HCV inh | HCMV inh
CCCOc1ccc(NC(=O)CC2C(=O)N(c3ccc(Cl)cc3)C(=O)N2CCc2ccncc2)cc1 (configuration not stated) | . | . | . | . | . | -15.5
CC(C)(C)c1ccc(C(=O)c2c[nH]c(C(=O)O)c2)cc1 | 322.9% | 29.3* | 207.6% | 36.1 | 18.9% | 24.6
COc1cc(NC(=O)c2cc3sccc3n2C)cc(OC)c1 | ? | 29.7* | 159.2% | 80.6* | ? | 190.8
O=c1oc2ccccc2c(O)c1Cc1cc(Cl)c2cccnc2c1O | -27.9% | -2.1 | ? | -3.2 | 1.5% | 73.0
CCc1cccc(NC(=O)c2nnn(Cc3ccc(SC)cc3)c2N)c1 | . | . | . | . | . | 22.0
O=C(Nc1cccc([N+](=O)[O-])c1)Nc1ccc2c(c1)OCCO2 | 56.8% | 33.3* | 7.7% | 52.6 | -16.4% | 100.0
CCCC[C@H](NC(=O)[C@@H]1CCCN1C(=O)[C@H]1CCCN1C(=O)[C@H](Cc1ccccc1)NC(=O)[C@@H](Cc1c[nH]c2ccccc12)NC(=O)[C@H](C)NC(=O)[C@H](CCCN=C(N)N)NC(=O)OC(C)(C)C)C(N)=O | . | -1.0 | . | 34.3 | . | .
COc1cccc(CNC(=O)CCN2C(=O)[C@@H]3Cc4ccccc4CN3C2=O)c1 | 43.4% | -4.0 | -3.6% | -8.5 | 12.1% | -27.1
CNC(=O)CSc1nc(N)c2c3c(sc2n1)CCC3 | 28.8% | 8.9 | 30.1% | 1.8 | -5.6% | 168.7
CC[C@H](C)[C@H](NC(=O)[C@H](CCC(=O)O)NC(=O)[C@H](CO)NC(=O)[C@@H](NC(=O)[C@H](C)N)C(C)C)C(=O)N[C@@H](CCC(N)=O)C(=O)N[C@@H](CC(C)C)C(=O)N[C@@H](CCSC)C(=O)N[C@@H](Cc1cnc[nH]1)C(=O)N[C@@H](CC(N)=O)C(=O)N[C@@H](CC(C)C)C(=O)NCC(=O)N[C@@H](CCCCN)C(=O)N[C@@H](Cc1cnc[nH]1)C(=O)N[C@@H](CC(C)C)C(=O)N[C@@H](C)C(=O)N[C@@H](CO)C(=O)N[C@H](C(=O)N[C@@H](CCC(=O)O)C(=O)N[C@@H](CCCNC(=N)N)C(=O)N[C@@H](CCSC)C(=O)N[C@@H](CCC(N)=O)C(=O)N[C@@H](Cc1c[nH]c2ccccc12)C(=O)N[C@@H](CC(C)C)C(=O)N[C@@H](CCCNC(=N)N)C(=O)N[C@@H](CCCCN)C(=O)N[C@@H](CCCCN)C(=O)N[C@@H](CC(C)C)C(=O)N[C@@H](CCC(N)=O)C(=O)N[C@@H](CC(=O)O)C(=O)N[C@H](C(=O)N[C@@H](Cc1cnc[nH]1)C(=O)N[C@@H](CC(N)=O)C(=O)N[C@@H](Cc1ccccc1)C(=O)O)C(C)C)C(C)C | . | -3.6 | . | 8.3 | . | .
COC(=O)C1CCN(CC(=O)Nc2cc(C)c3c(=O)oc4ccccc4c3n2)CC1 | . | . | . | . | . | 3.1
COc1cc(/C=C2\SC(N3CCC(C)CC3)=NC2=O)ccc1O | -16.5% | 42.0* | ? | 15.3 | -22.1% | 79.3
Cc1cccc(-n2c(C)cc(C=C3C(=O)c4ccccc4C3=O)c2C)c1 | 10.6% | 20.7* | -9.2% | 40.6 | -21.2% | ?
O=C(Nc1nnc(Cc2ccccc2)s1)c1ccco1 | 138.8% | 18.1 | . | 61.9 | -14.2% | 10.5
NNc1ccc(Cc2ccc(Cl)cc2Cl)nn1 | ? | -3.1 | 321.7% | 15.6 | ? | -69.8*
Nc1c(C(=O)Nc2ccccc2)c2nc3ccccc3nc2n1CCCN1CCOCC1 | ? | -1.8 | ? | -4.8 | 22.4µM* | 108.9
NS(=O)(=O)c1ccc(CCNCC(=O)NC2CC2)cc1 | 29.4% | -2.5 | 32.9% | -4.3 | 14.4% | 23.9
FC(F)(F)c1cccc(-c2nc3nc(Cl)c(Cl)nc3[nH]2)c1 | -99.3% | 50.3* | 28.0% | 102.2* | 11.2µM* | .
CCCCCn1c(=O)[nH]c2cc(C(=O)N3CCN(c4cccc(C)c4)C(C)C3)ccc2c1=O (configuration not stated) | . | . | . | . | . | -28.3
COc1ccccc1OCCCCN1CCN(C(c2ccccc2)c2ccccc2)CC1 | 11.7µM* | -3.0 | ? | -10.8 | 11.2µM* | ?
Cc1ccc(CC2C(=O)N(c3ncccn3)C(=O)C2C)cc1 (configuration not stated) | 0.828µM* | -4.2 | . | -10.5 | 9.2% | -29.3
COC(=O)c1cn(CCOc2ccccc2)c2ccccc12 | . | 54.6* | -16.2% | 79.4* | 12.6µM* | 104.7
COc1cc2c(=O)n(CCC(=O)NCC3CCCO3)c(=O)n(CC(=O)Nc3ccc(C)cc3C)c2cc1OC (configuration not stated) | ? | -6.5 | -5.8% | -3.8 | ? | 6.5
CCC1CN(C(=O)N2CCC(C(=O)NCc3ccccc3OC)CC2)c2cc(C)ccc2O1 (configuration not stated) | ? | -11.1 | ? | -4.2 | ? | -14.5
Cc1cccc(C)c1NC(=O)COC(=O)CN1C(=O)C2CCCCC2C1=O (configuration not stated) | 33.6% | . | 2.2% | . | 13.8% | -12.3
CCOc1ccc(NC(=O)NCc2cccnc2)cc1 | ? | -3.2 | 33.8% | 18.1 | 8.9% | 41.4
